# Source: the supplement of paper PMC10981050
# “And” between values parts separate entries of the source, which are not always exact repeats. Equal entries are not always repeated. Structures can show the parent of a compound that is named as a salt.
# Key:
# Experiment in all cases: cell viability relative to vehicle control; higher = less cytotoxic
# Conditions in all cases: 10 µM
# K562 = tested on: K562
# How it was run: (§1)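 Mutant clones made by CRISPR editing and their isogenic wild-type counterparts, from four leukaemia lines, were exposed to a single 10 µM dose of each library compound for 48 h. The supernatant was then removed and CellTiter-Glo luminescence was read. Viability was reported as percent of the on-plate vehicle control.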
# MARIMO = tested on: MARIMO
# How it was run: as §1
# MOLM14 = tested on: MOLM14
# How it was run: as §1
# OCI-AML2 = tested on: OCI-AML2
# How it was run: as §1
SMILES,cell viability (K562; SRSF2 genotype: SRSF2 P95H/wt),cell viability (K562; SRSF2 genotype: SRSF2 wt/wt),cell viability (MARIMO; SRSF2 genotype: SRSF2 P95H/wt),cell viability (MARIMO; SRSF2 genotype: SRSF2 wt/wt),cell viability (MOLM14; SRSF2 genotype: SRSF2 P95H/wt),cell viability (MOLM14; SRSF2 genotype: SRSF2 wt/wt),cell viability (OCI-AML2; SRSF2 genotype: P95H/wt),cell viability (OCI-AML2; SRSF2 genotype: wt/wt)
Cc1cccc(C)c1NC(=O)c1cc(S(N)(=O)=O)c(Cl)cc1O [Xipamide],101% and 94.8%,104%,103%,113%,101%,107%,97.5%,106%
C=CC(=O)N1CCN(C(=O)CNc2cc(I)c(Cl)cc2O)CC1 [K-Ras(G12C) inhibitor 12],78.9% and 84.7%,75.2%,79.8%,83.6%,62.9%,81.2%,93.3%,88.1%
COc1ccc(-c2oc3cc(O)cc(O)c3c(=O)c2O)cc1 [kaempferide],108% and 104%,103%,105%,119%,74.6%,98.2%,80.7%,82.7%
CC(C)(C)c1cc(/C=C(\C#N)C(N)=S)cc(C(C)(C)C)c1O [Tyrphostin AG 879 (AG 879)],22.1% and 17.9%,25.2%,73.5%,68.3%,20.1%,14.8%,7.33%,15.8%
CN[C@@H](C)C(=O)N[C@H](C(=O)N1CCC[C@H]1c1nc(C(=O)c2ccc(F)cc2)cs1)C1CCCCC1,84.3% and 92.2%,89.4%,70.1%,82.2%,58.3%,82.3%,75.8%,90.5%
"CC1(C)C2CCC1(C)C(O)C2 (single isomer, unassigned; (+)) [(+)-Borneol]",96.5% and 99.3%,105%,100%,106%,101%,103%,101%,98%
Oc1ccc(OC2CCCCO2)cc1 (stereo not given) [Deoxyarbutin],104% and 99.3%,105%,84.6%,93.3%,83.3%,81.9%,87.4%,83.2%
O=c1cc(-c2ccc(O[C@@H]3O[C@H](CO)[C@@H](O)[C@H](O)[C@H]3O)cc2)oc2cc(O)c([C@@H]3O[C@H](CO)[C@@H](O)[C@H](O)[C@H]3O[C@@H]3OC[C@H](O)[C@H](O)[C@H]3O)c(O)c12 [Vaccarin],97.3% and 93.7%,94.2%,99.2%,96.3%,92.3%,100%,91.1%,96%
NC(=O)/C(=C/n1cnc(-c2cc(C(F)(F)F)cc(C(F)(F)F)c2)n1)c1cncnc1,3.74% and 12.7%,11.3%,15.4%,17.5%,0.67%,0.57%,1.55%,4.56%
CC1(C)S[C@@H]2[C@H](NC(=O)[C@H](N)c3ccccc3)C(=O)N2[C@H]1C(=O)O [Ampicillin sodium],99% and 108%,102%,109%,109%,102%,107%,109%,95.7%
NC(=O)c1cccc(N)c1 [INO-1001 (3-Aminobenzamide)],96.6% and 95.7%,94.7%,99.5%,97.8%,100%,96.6%,94.7%,98.8%
N[C@@H](CS)C(=O)O [L-Cysteine HCl],87.6% and 82.9%,82.4%,89%,97.7%,89.1%,87.8%,89.1%,94.3%
CC1(C)CC(=O)c2c(C(F)(F)F)nn(-c3ccc(C(N)=O)c(N[C@H]4CC[C@H](OC(=O)CN)CC4)c3)c2C1,21.8% and 27.1%,25.3%,29.4%,24.4%,2.89%,4.44%,14.6%,22.1%
O=S(=O)(NCCSSCCNS(=O)(=O)c1cc(Cl)ccc1Cl)c1cc(Cl)ccc1Cl,80.6% and 84.4%,69.5%,61%,72.4%,53.8%,48.8%,51.9%,52.5%
Cc1ccccc1N1CCN(CCc2nnc3n2CCCC3)CC1 [Dapiprazole Hydrochloride],103% and 96%,93.2%,97.7%,110%,97%,102%,96.4%,97.1%
COc1cc([C@H]2OC[C@H]3[C@@H]2CO[C@@H]3c2ccc(O[C@@H]3O[C@H](CO)[C@@H](O)[C@H](O)[C@H]3O)c(OC)c2)ccc1O[C@@H]1O[C@H](CO)[C@@H](O)[C@H](O)[C@H]1O [Pinoresinol diglucoside],105% and 104%,101%,105%,108%,105%,103%,104%,109%
NC1CC1c1ccc(-c2cccc(O)c2)cc1 (stereo not given),96.2% and 104%,97.1%,88.3%,106%,99.4%,99.1%,87%,92%
CC(=O)OC(C)C(C)C(=O)OCC12C3CC(C)(C)[C@H](O[C@@H]1C[C@]1(C)C3=CCC3C4(C)CCC(O[C@@H]5O[C@H](C(=O)O)[C@@H](O[C@H]6O[C@H](CO)[C@@H](O)[C@H](O)[C@H]6O)[C@H](O)[C@H]5O[C@@H]5OC[C@@H](O)[C@H](O)[C@H]5O)[C@](C)(CO)C4CCC31C)C2O (stereo not given in full) [Sodium Aescinate],90.7% and 98.9%,93.9%,95.5%,96.8%,89.4%,92.3%,88.5%,93.2%
CC(=O)c1ccccc1 [Acetophenone],98.7% and 89.7%,91.4%,84.5%,91.5%,90.6%,91.1%,85.3%,83.6%
Fc1ccc([C@@H]2CCNC[C@H]2COc2ccc3c(c2)OCO3)cc1 [Paroxetine HCl],63.6% and 68.3%,67.6%,44%,44.1%,47.7%,56.5%,43%,52.4%

SMILES,cell viability (K562; SRSF2 genotype: SRSF2 P95H/wt),cell viability (K562; SRSF2 genotype: SRSF2 wt/wt),cell viability (MARIMO; SRSF2 genotype: SRSF2 P95H/wt),cell viability (MARIMO; SRSF2 genotype: SRSF2 wt/wt),cell viability (MOLM14; SRSF2 genotype: SRSF2 P95H/wt),cell viability (MOLM14; SRSF2 genotype: SRSF2 wt/wt),cell viability (OCI-AML2; SRSF2 genotype: P95H/wt),cell viability (OCI-AML2; SRSF2 genotype: wt/wt)
Cc1c(-c2ccnn2C)cc(C(=O)NCc2ccc(S(C)(=O)=O)cn2)c(=O)n1-c1cccc(C(F)(F)F)c1,97.6% and 102%,100%,112%,105%,109%,106%,107%,113%
O=c1nc(N2CCOCC2)oc2c(-c3cccc4c3sc3ccccc34)cccc12,92.3% and 93.3%,90.1%,93.2%,102%,82.6%,81.6%,75.1%,80.3%
CN(C)CCc1c[nH]c2ccc(C[C@H]3COC(=O)N3)cc12 [Zolmitriptan (Zomig)],96.7% and 103%,104%,107%,102%,99.4%,104%,108%,101%
CCOc1ccccc1OCCN[C@H](C)Cc1ccc(OC)c(S(N)(=O)=O)c1 [Tamsulosin hydrochloride],102% and 97.9%,98.3%,96.9%,107%,98.5%,103%,92.7%,104%
CCOc1ccccc1OC(c1ccccc1)C1CNCCO1 (stereo not given) [Reboxetine mesylate],94.5% and 93.4%,90.7%,81.9%,91.7%,92.2%,95.8%,70.1%,97.4%
CC/C(=C(\c1ccccc1)c1ccc(OCCN(C)C)cc1)c1ccccc1 [Tamoxifen Citrate (Nolvadex)],82.2% and 76.4%,93%,80%,74.3%,74.5%,81.8%,69.7%,74.5%
CCCCCCCCCCCCCCCC(=O)N[C@@H](CCSC)C(=O)NCC(=O)N[C@@H](Cc1ccc(O)cc1)C(=O)N[C@@H](CCC(N)=O)C(=O)N[C@@H](CCCCN)C(=O)N[C@@H](CCCCN)C(=O)N[C@@H](CC(C)C)C(=O)N[C@@H](CCCNC(=N)N)C(=O)N[C@@H](CO)C(=O)N[C@@H](CCSC)C(=O)N[C@H](C(=O)N[C@@H](CC(=O)O)C(=O)N[C@@H](CCCCN)C(=O)N[C@@H](Cc1ccc(O)cc1)C(=O)N[C@@H](CCCNC(=N)N)C(=O)N[C@@H](CC(C)C)C(=O)O)[C@@H](C)O,90.8% and 92.9%,90%,76.6%,82.2%,58.6%,72.7%,75.1%,94.9%
CCN(CC)CCNC(=O)c1c(C)[nH]c(/C=C2\C(=O)Nc3ccc(F)cc32)c1C [Sunitinib Malate],17.8% and 22.7%,12.7%,18.5%,19.4%,0.31%,0.38%,0.42%,1.47%
Cc1nc(Nc2n[nH]c3c2CN(C(=O)N[C@H](CN(C)C)c2ccccc2)C3(C)C)c2sccc2n1,13.2% and 22.6%,14.3%,5.65%,3.34%,0.49%,0.42%,0.9%,10.7%
CN1C(C(=O)Nc2ccccn2)=C(O)c2ccccc2S1(=O)=O [Piroxicam (Feldene)],99.5% and 103%,100%,97.3%,106%,97.6%,105%,104%,105%
Oc1cc(O)c(Cl)cn1 [Gimeracil],105% and 98.5%,92.4%,101%,109%,102%,107%,101%,111%
CN(C)CCN1C(=O)c2cccc3cc(N)cc(c23)C1=O [Amonafide],33.8% and 37.6%,32.1%,7.66%,10.7%,0.3%,0.27%,0.94%,2.97%
CN1CC2c3ccccc3Oc3ccc(Cl)cc3C2C1 (stereo not given) [Asenapine maleate],88.3% and 92.2%,88.2%,63%,78.8%,88%,92.6%,69.9%,73.2%
C[C@@H]1O[C@@H](O[C@H]2[C@H](Oc3cc(O)c4c(c3)O[C@H](c3ccc(O)cc3)CC4=O)O[C@H](CO)[C@@H](O)[C@@H]2O)[C@H](O)[C@H](O)[C@H]1O [Naringin (Naringoside)],101% and 119%,111%,102%,107%,106%,109%,112%,100%
CS(=O)(=O)n1cc2c(n1)CN([C@H]1CO[C@H](c3cc(F)ccc3F)[C@@H](N)C1)C2 [Omarigliptin (MK-3102)],98.3% and 102%,96.2%,99.2%,99.9%,101%,96.4%,101%,103%
CN(CCN1CCC(OC(=O)Nc2ccccc2-c2ccccc2)CC1)C(=O)c1ccc(CN2CCC(C(N)=O)CC2)cc1 [Revefenacin],94.7% and 89.9%,92.8%,82.7%,90.8%,87.1%,92.2%,83.2%,83.5%
CC1(C)[C@@H](O[C@H]2O[C@H](C(=O)O)[C@@H](O)[C@H](O)[C@H]2O[C@@H]2O[C@H](C(=O)O)[C@@H](O)[C@H](O)[C@H]2O)CC[C@]2(C)[C@H]3C(=O)C=C4[C@@H]5C[C@@](C)(C(=O)O)CC[C@]5(C)CC[C@@]4(C)[C@]3(C)CC[C@@H]12 [Ammonium Glycyrrhizate],97.4% and 102%,99.3%,101%,101%,106%,98.9%,106%,99%
COc1cc(Nc2ncc(F)c(Nc3ccc4c(n3)NC(=O)C(C)(C)O4)n2)cc(OC)c1OC,99.2% and 103%,104%,83.7%,85.8%,22.3%,19.6%,41.2%,47.7%
C=CC(=O)Nc1cccc(C)c1Nc1ncc2cc(-c3c(Cl)c(OC)cc(OC)c3Cl)ccc2n1,29.7% and 25.7%,35.1%,47.6%,55.7%,6.84%,4.93%,6.53%,11.9%
CC(C)CCNc1ncccc1C(=O)N1CCN(Cc2ccccc2)CC1,103% and 100%,102%,93.8%,105%,96.9%,103%,103%,105%
